# Bioassay records from PubChem BioAssay.
# STK33 kin inh: STK33 kinase inhibitors, primary screen, biochemical, luminescence, ADP-Glo, MBP substrate | AID 2322, 2010 | inhibition, % at 12.5 µM | actives 0.44% (n = 27,000); in the data active = inhibition above about 20%; inconclusive = no clear call, values can overlap the other calls
# PD-1 reverse act: activators reversing PD-1 mediated T-cell inhibition, primary screen, luminescence, primary human CD4 T cells, PD-L1 beads. activation, % (no concentration beside the values). CellTiter-Glo 96 h. 29,000 tested, under 10 active; call rule not given here;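 also: 0% = median vehicle wells and 100% = positive control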
# NOMO-1 viab: NOMO-1 AML cell viability reduction, primary screen, STK33 inhibitor project, CellTiter-Glo luminescence. NOMO-1 AML viability, 72 h. inhibition, % (no concentration beside the values). actives 7.5% (n = 37,000); in the data active = inhibition above about 80%; inconclusive = no clear call, values can overlap the other calls
# Numbers without * were called inactive; ? = inconclusive; · = not tested or not shown. Shown is part of a subset that was picked to be rich in hits.
SMILES,STK33 kin inh,PD-1 reverse act,NOMO-1 viab
Cc1cc(C)c(NC(=O)CN(c2ccc(Cl)cc2)S(C)(=O)=O)c(C)c1,-4.4,2.7,7.9
CC12CCC(c3c1nn(-c1ccccc1)c3C(F)(F)F)C2(C)C (stereo unspecified),·,-5.5,122.6*
C=C1C(=O)O[C@H]2C1CCC(=C)[C@@H]1C[C@H](OC(=O)C=C(C)C)C(=C)[C@@H]12 (stereo partly specified),1.4,-5.3,96.5*
CC(C)/C(N)=N/C(=S)Nc1ccccc1,·,2.0,22.8
COc1ccc(NC(=O)CS(=O)(=O)c2ccc3ccccc3c2)cc1,1.0,-0.5,28.2
C[C@@H]1CN([C@H](C)CO)C(=O)Cc2cc(NS(C)(=O)=O)ccc2O[C@@H]1CN(C)Cc1ccc(Cl)c(Cl)c1,0.5,-2.2,23.5
Cc1ccc(NC(=O)c2c(NC(=O)CN3CCOCC3)sc3c2CCC3)c(C)c1,0.0,-3.1,52.6
COc1ccc2cc1Oc1ccc(cc1)C[C@H]1c3cc(c(OC)cc3CCN1C)Oc1c(OC)c(OC)cc3c1[C@H](C2)N(C)CC3,-2.1,·,121.1*
Cc1ccccc1-c1nnc(SCC(=O)Nc2ccc3c(c2)OCCO3)n1C,-3.1,0.8,30.5
COc1ccc(NC(=S)N(C)Cc2c(C)nn(C)c2C)c(OC)c1,-0.4,0.8,12.3
CCOC(=O)c1ccc(NC(=O)CSc2nc3sc4c(c3c(=O)n2C)CCCC4)cc1,-3.4,1.3,32.6
Cc1cccc(C(=O)N(CC#N)CC#N)c1,·,0.2,-2.5
Cc1ccc(NC(=O)CCCN2C(=O)c3ccccc3C2=O)c([N+](=O)[O-])c1,1.6,3.2,-0.8
C[C@H]1CN([C@@H](C)CO)C(=O)c2cc(NC(=O)Nc3ccc(F)cc3)ccc2O[C@@H]1CN(C)C(=O)Nc1ccc(C(F)(F)F)cc1,·,-0.4,29.0
C[C@@H]1CN([C@H](C)CO)C(=O)c2cccc(NS(=O)(=O)c3cccs3)c2O[C@H]1CN(C)Cc1ccc(C(=O)Nc2ccccc2N)cc1,·,1.4,44.1
CC(C)NC(=O)Nc1cccc2c1O[C@@H](CN(C)Cc1ccc(C(F)(F)F)cc1)[C@@H](C)CN([C@H](C)CO)C2=O,·,-2.4,9.4
C[C@H]1CN([C@@H](C)CO)C(=O)c2cc(NS(=O)(=O)c3cccs3)ccc2O[C@H]1CN(C)Cc1ccc(C(=O)Nc2ccccc2N)cc1,·,-0.1,70.6
C[C@@H]1CN([C@H](C)CO)C(=O)c2cc(NC(=O)Nc3ccc(C(F)(F)F)cc3)ccc2O[C@H]1CN(C)Cc1ccc(C(F)(F)F)cc1,0.2,-10.0,114.4*
CCCc1cc(=O)[nH]c(Nc2nc(C)c3ccc(OC)cc3n2)n1,-3.5,-1.9,20.6
Cc1nc([N+](=O)[O-])c(Sc2nc3ncc(Cl)cc3[nH]2)n1Cc1ccccc1,-1.8,-12.8,61.6
N#C/C(=C\c1cc(Cl)cc(Cl)c1)c1cccnc1,5.7,-2.8,83.3*
Cc1ccc(C2C(C(=O)c3sc(-c4ccccc4)nc3C)C(=O)C(=O)N2CCN(C)C)o1 (stereo unspecified),-2.0,0.5,-7.6
C[C@@H]1CN([C@@H](C)CO)C(=O)c2cccc(NC(=O)Nc3ccccc3)c2O[C@H]1CN(C)Cc1ccc(Oc2ccccc2)cc1,·,-3.8,113.4*
COc1ccc(OC)c(-n2c(=S)[nH]c3cc(C(=O)N4CCC(C(N)=O)CC4)ccc3c2=O)c1,-1.9,3.6,6.0
C[C@@H]1CN([C@H](C)CO)C(=O)Cc2cc(NC(=O)Nc3ccc(C(F)(F)F)cc3)ccc2O[C@@H]1CN(C)Cc1ccc(Oc2ccccc2)cc1,-2.6,-10.4,115.1*
SMILES,STK33 kin inh,PD-1 reverse act,NOMO-1 viab
C[C@@H]1CN([C@H](C)CO)C(=O)c2cc(NC(=O)Cc3cn(C)c4ccccc34)ccc2O[C@H]1CN(C)Cc1ccc(C(F)(F)F)cc1,0.2,0.7,30.6
O=C(O)c1ccccc1S(=O)c1ccc(Cl)cc1 (stereo unspecified),·,0.0,7.7
O=C1CC2(CCCC2)C(=O)N1c1cc(C(F)(F)F)cc(C(F)(F)F)c1,·,0.7,17.9
COc1ccc(-n2c(=S)[nH]c3cc(C(=O)NC4CCCC(C)C4C)ccc3c2=O)c(OC)c1 (stereo unspecified),·,-0.5,87.4*
C[C@@H]1CN([C@@H](C)CO)C(=O)c2cc(NC(=O)Nc3ccc4c(c3)OCO4)ccc2O[C@@H]1CN(C)C(=O)Nc1ccc(C(F)(F)F)cc1,-1.6,-3.0,93.4*
C[C@@H]1CN([C@@H](C)CO)C(=O)c2cc(NS(=O)(=O)c3cccs3)ccc2O[C@@H]1CN(C)Cc1ccc(-c2ccccc2)cc1,2.0,0.6,90.9*
COc1ccc(/C=C/C(=O)c2cc(O)ccc2O)cc1,-6.8,·,64.5
